According to publication PMC7862700, “An all-to-all approach to the identification of sequence-specific readers for epigenetic DNA modifications on cytosine”:

How the values were obtained:
Assay in all cases: DAPPL (digital affinity profiling via proximity ligation, sequencing); 10 mM Tris-HCl pH 7.5, 50 mM NaCl, 1 mM DTT, 4% glycerol, room temperature, 30 min; GST-TFs on glutathione beads, 16-mer random dsDNA library, 0.1% formaldehyde crosslink after washing; high values mean tight binding
Conditions in all cases: protein: recombinant; tags: N-terminal GST; dsDNA, one strand shown
[1] = target: T1, ERF (Homo sapiens, UniProt P50548 1-548)
T1 sequence: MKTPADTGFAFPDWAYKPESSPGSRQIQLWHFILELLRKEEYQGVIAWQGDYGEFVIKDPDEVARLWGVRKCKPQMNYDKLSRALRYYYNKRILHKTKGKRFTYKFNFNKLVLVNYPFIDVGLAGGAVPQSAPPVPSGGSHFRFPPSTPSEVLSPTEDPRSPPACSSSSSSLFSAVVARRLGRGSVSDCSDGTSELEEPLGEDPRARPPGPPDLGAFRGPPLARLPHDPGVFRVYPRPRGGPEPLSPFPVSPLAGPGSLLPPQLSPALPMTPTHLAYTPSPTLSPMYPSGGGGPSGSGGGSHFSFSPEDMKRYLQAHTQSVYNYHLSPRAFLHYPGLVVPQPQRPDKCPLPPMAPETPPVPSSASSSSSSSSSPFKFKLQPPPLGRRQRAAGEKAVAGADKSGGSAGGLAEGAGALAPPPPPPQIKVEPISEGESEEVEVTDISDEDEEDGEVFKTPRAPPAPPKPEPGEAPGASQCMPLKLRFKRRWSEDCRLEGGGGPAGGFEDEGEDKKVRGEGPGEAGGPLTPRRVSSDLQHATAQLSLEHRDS
Summary of the method: (§1)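 Pools of DNA-barcoded human transcription factors, expressed in yeast as GST fusions on glutathione beads and combined with a tag-only sample, were incubated with 200 nmole of a 16-mer random double-stranded DNA library. Incubation took 30 min at room temperature in Tris/NaCl/DTT/glycerol buffer and was followed by washing, 0.1% formaldehyde crosslinking, proximity ligation (BsaI/T4 ligase, 1 h, 37 °C), PCR amplification and sequencing on an Illumina NextSeq500. Binding signal is the ratio of a hexamer's read frequency for a factor to its frequency for the tag-only sample.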

[2] = target: T2, ETV3L (Homo sapiens, UniProt Q6ZN32 1-361)
T2 sequence: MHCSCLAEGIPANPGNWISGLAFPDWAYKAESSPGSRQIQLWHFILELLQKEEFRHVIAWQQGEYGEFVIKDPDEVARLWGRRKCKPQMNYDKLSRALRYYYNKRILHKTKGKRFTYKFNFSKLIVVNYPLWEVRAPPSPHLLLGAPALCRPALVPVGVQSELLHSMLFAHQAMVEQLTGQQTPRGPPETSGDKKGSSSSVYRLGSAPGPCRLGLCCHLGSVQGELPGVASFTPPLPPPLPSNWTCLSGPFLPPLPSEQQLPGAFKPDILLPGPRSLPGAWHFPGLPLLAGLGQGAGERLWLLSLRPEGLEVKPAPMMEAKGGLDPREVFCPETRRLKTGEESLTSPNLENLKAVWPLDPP
Summary of the method: as §1

[3] = target: T3, ETS2 (Homo sapiens, UniProt P15036 1-469)
T3 sequence: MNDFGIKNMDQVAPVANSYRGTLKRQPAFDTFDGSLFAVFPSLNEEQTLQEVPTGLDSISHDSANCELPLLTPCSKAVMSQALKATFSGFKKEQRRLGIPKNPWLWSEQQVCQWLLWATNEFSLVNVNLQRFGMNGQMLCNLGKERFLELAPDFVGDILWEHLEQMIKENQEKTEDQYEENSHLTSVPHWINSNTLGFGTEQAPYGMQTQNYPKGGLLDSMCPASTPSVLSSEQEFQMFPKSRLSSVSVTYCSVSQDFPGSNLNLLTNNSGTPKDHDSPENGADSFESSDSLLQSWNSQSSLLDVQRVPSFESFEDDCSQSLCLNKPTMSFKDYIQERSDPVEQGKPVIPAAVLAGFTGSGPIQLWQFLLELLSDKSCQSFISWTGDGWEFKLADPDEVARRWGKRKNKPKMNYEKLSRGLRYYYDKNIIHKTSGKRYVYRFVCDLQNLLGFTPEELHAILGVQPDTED
Summary of the method: as §1

[4] = target: T4, SPDEF (Homo sapiens, UniProt O95238 1-335)
T4 sequence: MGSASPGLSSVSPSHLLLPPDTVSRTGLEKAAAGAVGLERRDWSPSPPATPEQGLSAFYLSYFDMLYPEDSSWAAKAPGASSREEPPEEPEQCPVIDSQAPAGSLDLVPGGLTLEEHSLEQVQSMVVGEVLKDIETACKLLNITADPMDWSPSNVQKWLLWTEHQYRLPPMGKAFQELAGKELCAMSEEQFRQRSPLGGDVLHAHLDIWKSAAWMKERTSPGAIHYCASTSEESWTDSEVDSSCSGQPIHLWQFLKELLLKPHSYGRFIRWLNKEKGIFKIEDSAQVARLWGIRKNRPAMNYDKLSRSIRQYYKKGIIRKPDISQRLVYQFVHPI
Summary of the method: as §1

[5] = target: T5, ETV7 (Homo sapiens, UniProt Q9Y603 1-341)
T5 sequence: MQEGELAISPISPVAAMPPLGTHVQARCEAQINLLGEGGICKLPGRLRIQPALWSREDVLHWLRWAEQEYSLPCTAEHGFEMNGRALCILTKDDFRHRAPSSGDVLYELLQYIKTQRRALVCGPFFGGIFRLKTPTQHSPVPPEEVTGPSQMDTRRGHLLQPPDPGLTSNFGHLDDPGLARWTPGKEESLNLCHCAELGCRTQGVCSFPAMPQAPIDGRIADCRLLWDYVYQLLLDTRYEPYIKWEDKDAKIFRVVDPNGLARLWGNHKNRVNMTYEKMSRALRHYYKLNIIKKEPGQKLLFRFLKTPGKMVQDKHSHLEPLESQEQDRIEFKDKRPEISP
Summary of the method: as §1

[6] = target: T6, ELF5 (Homo sapiens, UniProt Q9UKW6-2 1-255)
T6 sequence: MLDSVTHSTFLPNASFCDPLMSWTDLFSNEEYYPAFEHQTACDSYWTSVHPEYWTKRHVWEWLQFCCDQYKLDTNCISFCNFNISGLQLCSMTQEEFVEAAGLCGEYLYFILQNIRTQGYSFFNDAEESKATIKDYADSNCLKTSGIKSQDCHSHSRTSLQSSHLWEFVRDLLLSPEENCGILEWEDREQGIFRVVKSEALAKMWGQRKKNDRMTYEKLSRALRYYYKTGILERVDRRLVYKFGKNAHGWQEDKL
Summary of the method: as §1

[7] = target: T7, ETV3 (Homo sapiens, UniProt P41162-2 1-143)
T7 sequence: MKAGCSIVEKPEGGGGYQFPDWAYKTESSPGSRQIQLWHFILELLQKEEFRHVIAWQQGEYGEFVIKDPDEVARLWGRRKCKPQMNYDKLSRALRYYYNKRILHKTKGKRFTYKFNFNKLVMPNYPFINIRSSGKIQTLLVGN
Summary of the method: as §1

[8] = target: ETV6 (Homo sapiens, UniProt P41212 1-452)
ETV6, sequence (P41212 whole entry): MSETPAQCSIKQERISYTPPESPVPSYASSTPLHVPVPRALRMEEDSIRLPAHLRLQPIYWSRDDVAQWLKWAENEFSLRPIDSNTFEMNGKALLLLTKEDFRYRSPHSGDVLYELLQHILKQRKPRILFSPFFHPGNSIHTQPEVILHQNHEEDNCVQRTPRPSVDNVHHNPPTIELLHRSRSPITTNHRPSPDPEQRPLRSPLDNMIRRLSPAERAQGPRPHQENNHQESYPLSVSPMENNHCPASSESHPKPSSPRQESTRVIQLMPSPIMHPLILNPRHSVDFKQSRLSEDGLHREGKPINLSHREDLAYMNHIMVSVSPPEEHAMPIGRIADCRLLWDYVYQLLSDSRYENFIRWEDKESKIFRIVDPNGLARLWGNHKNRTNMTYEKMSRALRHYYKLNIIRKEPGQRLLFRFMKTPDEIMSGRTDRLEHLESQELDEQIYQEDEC
Summary of the method: as §1

With CTTTGA the binding signal [1] was 1.18 fold enrichment (6-mer frequency, TF over GST control), the binding signal [2] was 1.11 fold enrichment (6-mer frequency, TF over GST control) and the binding signal [3] was 1.15 fold enrichment (6-mer frequency, TF over GST control). The binding signal [4] was 1.1 fold enrichment (6-mer frequency, TF over GST control), the binding signal [5] was 1.34 fold enrichment (6-mer frequency, TF over GST control) and the binding signal [6] was 1.16 fold enrichment (6-mer frequency, TF over GST control). For the same sequence, the binding signal [7] was 1.35 fold enrichment (6-mer frequency, TF over GST control) and the binding signal [8] was 1.25 fold enrichment (6-mer frequency, TF over GST control).
In the case of CCTGAC, the binding signal [1] is reported as 1.37 fold enrichment (6-mer frequency, TF over GST control), the binding signal [2] is reported as 1.59 fold enrichment (6-mer frequency, TF over GST control) and the binding signal [3] is reported as 1.56 fold enrichment (6-mer frequency, TF over GST control). For the same sequence, the binding signal [4] was 1.51 fold enrichment (6-mer frequency, TF over GST control), the binding signal [5] was 1.46 fold enrichment (6-mer frequency, TF over GST control) and the binding signal [6] was 1.63 fold enrichment (6-mer frequency, TF over GST control). The binding signal [7] was 1.44 fold enrichment (6-mer frequency, TF over GST control) and the binding signal [8] was 1.6 fold enrichment (6-mer frequency, TF over GST control).
With GCTAGC the binding signal [1] was 1.2 fold enrichment (6-mer frequency, TF over GST control), the binding signal [2] was 1.35 fold enrichment (6-mer frequency, TF over GST control) and the binding signal [3] was 1.2 fold enrichment (6-mer frequency, TF over GST control). For the same sequence, the binding signal [4] was 1.13 fold enrichment (6-mer frequency, TF over GST control), the binding signal [5] was 1.24 fold enrichment (6-mer frequency, TF over GST control) and the binding signal [6] was 1.15 fold enrichment (6-mer frequency, TF over GST control). For the same sequence, the binding signal [7] was 1.16 fold enrichment (6-mer frequency, TF over GST control) and the binding signal [8] was 1.09 fold enrichment (6-mer frequency, TF over GST control).
With GATTAT the binding signal [1] was 1.06 fold enrichment (6-mer frequency, TF over GST control), the binding signal [2] was 1.11 fold enrichment (6-mer frequency, TF over GST control) and the binding signal [3] was 1.04 fold enrichment (6-mer frequency, TF over GST control). For the same sequence, the binding signal [4] was 1.1 fold enrichment (6-mer frequency, TF over GST control), the binding signal [5] was 1.18 fold enrichment (6-mer frequency, TF over GST control) and the binding signal [6] was 1.04 fold enrichment (6-mer frequency, TF over GST control). For the same sequence, the binding signal [7] was 1.04 fold enrichment (6-mer frequency, TF over GST control) and the binding signal [8] was 1.12 fold enrichment (6-mer frequency, TF over GST control).
For AGAATT, the binding signal [1] was 1.17 fold enrichment (6-mer frequency, TF over GST control), the binding signal [2] was 1.17 fold enrichment (6-mer frequency, TF over GST control) and the binding signal [3] was 1.14 fold enrichment (6-mer frequency, TF over GST control). For the same sequence, the binding signal [4] was 1.05 fold enrichment (6-mer frequency, TF over GST control), the binding signal [5] was 1.13 fold enrichment (6-mer frequency, TF over GST control) and the binding signal [6] was 1.1 fold enrichment (6-mer frequency, TF over GST control). The binding signal [7] was 1.09 fold enrichment (6-mer frequency, TF over GST control) and the binding signal [8] was 1.2 fold enrichment (6-mer frequency, TF over GST control).
TTATCG was tested, and the binding signal [1] was 1.2 fold enrichment (6-mer frequency, TF over GST control), the binding signal [2] was 1.32 fold enrichment (6-mer frequency, TF over GST control) and the binding signal [3] was 1.2 fold enrichment (6-mer frequency, TF over GST control). The binding signal [4] was 1.16 fold enrichment (6-mer frequency, TF over GST control), the binding signal [5] was 1.02 fold enrichment (6-mer frequency, TF over GST control) and the binding signal [6] was 1.25 fold enrichment (6-mer frequency, TF over GST control). The binding signal [7] was 1.22 fold enrichment (6-mer frequency, TF over GST control) and the binding signal [8] was 1.27 fold enrichment (6-mer frequency, TF over GST control).
In the case of TCCCAT, the binding signal [1] is reported as 1.4 fold enrichment (6-mer frequency, TF over GST control), the binding signal [2] is reported as 1.38 fold enrichment (6-mer frequency, TF over GST control) and the binding signal [3] is reported as 1.4 fold enrichment (6-mer frequency, TF over GST control). The binding signal [4] was 1.23 fold enrichment (6-mer frequency, TF over GST control), the binding signal [5] was 1.28 fold enrichment (6-mer frequency, TF over GST control) and the binding signal [6] was 1.44 fold enrichment (6-mer frequency, TF over GST control). The binding signal [7] was 1.32 fold enrichment (6-mer frequency, TF over GST control) and the binding signal [8] was 1.37 fold enrichment (6-mer frequency, TF over GST control).
AAATCC was tested, and the binding signal [1] was 1.48 fold enrichment (6-mer frequency, TF over GST control), the binding signal [2] was 1.47 fold enrichment (6-mer frequency, TF over GST control) and the binding signal [3] was 1.62 fold enrichment (6-mer frequency, TF over GST control). For the same sequence, the binding signal [4] was 2.08 fold enrichment (6-mer frequency, TF over GST control), the binding signal [5] was 1.61 fold enrichment (6-mer frequency, TF over GST control) and the binding signal [6] was 1.75 fold enrichment (6-mer frequency, TF over GST control). The binding signal [7] was 1.49 fold enrichment (6-mer frequency, TF over GST control) and the binding signal [8] was 1.6 fold enrichment (6-mer frequency, TF over GST control).
